Calls of active or inactive are those of the source. Rule as the data show it: active = fold change mostly below about -2 (no sharp cut-off); inactive = mostly above about -1.8.
Experiment: modulation of TERT promoter-driven luciferase – cell-based, luciferase reporter, human, primary screen (AID 1259240)
Conditions: A2780 TERT promoter luciferase reporter, 16 h; at 20 µM, fold versus average of vehicle-only wells

Fold change, inactive:
CN1CCN(CCNC(=O)Cn2ncc3c4ccccc4n(C)c3c2=O)CC1 -1.16
Cc1cc(NS(=O)(=O)c2ccc(NC(=O)[C@@H]3CCCC[C@@H]3C(=O)O)cc2)no1 -1.94
CCOC(=O)N1CCN(c2c(NCC3CCCO3)c(=O)c2=O)CC1 (stereo unspecified) 1.16
CCOC(=O)c1nn(-c2ccc(OC)cc2)c(=O)c2c(NC(C)=O)scc12 1.14
CCCN(CCC)C(=O)Cn1c(=O)oc2cc(S(=O)(=O)N3CC(C)CC(C)C3)ccc21 (stereo unspecified) 1.03
O=C1c2cccnc2C(=O)N1Cc1ccccc1 1.84
CNC(=O)CN1C(=O)COc2ccc(S(=O)(=O)N3CCOCC3)cc21 -1.1
COc1ccc2cc3c(N)nn(C(=O)CCS(=O)(=O)c4ccccc4)c3nc2c1 -1.33
CCOC(=O)N1CCN(c2c(NC3CCCC(C)C3C)c(=O)c2=O)CC1 (stereo unspecified) 1.1
COc1ccc(NC(=O)c2cnccn2)cc1F -1.32
Cc1c(NC(=O)c2ncn[nH]2)c(=O)n(-c2ccccc2)n1C -1.33
O=C(CN1C(=O)COc2ccc(S(=O)(=O)N3CCCC3)cc21)NCCCN1CCOCC1 -1.17
CCn1c2ccccc2c2nnc(SCC(=O)Nc3nnc(C(C)C)s3)nc21 -1.93
CCc1nc(C)cn1S(=O)(=O)c1cc(C)c(OC)cc1C -1.15
COc1cccc2cc(S(=O)(=O)c3ccccc3)c(=O)oc12 1.83
CN1CCc2nc3sc(C(=O)Nc4ccc(F)cc4)c(N)c3cc2C1 -1.42
